Shiga toxin inh = A qHTS for Small Molecule Inhibitors of Shiga Toxin; Vero cells, Shiga toxin protein synthesis inhibition reporter; 9.2% of 290,000 active; inhibition, % at 38.7 µM; in the data active = inhibition mostly above about 28%, no sharp cut-off; inactive = mostly below about 43%; note: 0% is about no effect
CHX counter = Cycloheximide Counterscreen for Small Molecule Inhibitors of Shiga Toxin; cell reporter, cycloheximide protein synthesis inhibition counterscreen; max response, %; 12% of 300,000 active; in the data active = max response mostly above about 13%, no sharp cut-off; inactive = mostly below about 14%; note: read at 38.3 µM for the half of the compounds with a filed dose; 0% is about no effect
AMA1-RON2 inh = qHTS for Inhibitors of AMA1-RON; Towards Development of Antimalarial Drug Lead: Primary Screen; Plasmodium falciparum AMA1 (3D7) - RON2 peptide interaction; AlphaScreen AMA1-biotinylated RON2 peptide binding; Potency, µM (top dose mostly 58.2 µM), without a hit: top-dose activity change, negative = inhibition, hits mostly inhibitors; 0.2% of 360,000 active;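 note: potency is the fitted concentration of half-maximal effect; 0% = vehicle wells and -100% = peptide control; nearly all actives have a fitted effect of over 45% in size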
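AMA1 (3D7) with his tag at 25 nM final met compounds first, then biotinylated RON2 peptide at 25 nM; detection used donor plus acceptor beads, 10 µg/mL apiece, read by AlphaScreen after 30 min at room temperature.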
Pf growth 96h = Primary qHTS for delayed death inhibitors of the malarial parasite plastid, 96 hour incubation | 6.9% of 320,000 active | Potency, µM (doses to about 28.7 µM), for the others: at the highest dose activity change, negative = inhibition, most hits filed as inhibitors | P. falciparum luciferase reporter growth, 96 h; note: potency is the fitted concentration of half-maximal effect; % is set by controls: 0 for no effect and ±100 for the full control effect
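96 h incubation, 37 C, 5% CO2, of luciferase-reporter P. falciparum-infected RBCs (2% hematocrit, 0.05% parasitemia final) with test compounds; endpoint luminescence.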
HCV inhibitor = qHTS Assay for Inhibitors of Hepatitis C Virus (HCV); AID 651820, 2012; Huh7.5.1 HCVcc-Cre infection, luciferase reporter, 44 h; Potency, µM (doses to about 41.8 µM), for the others: at the top dose activity change, negative = inhibition, most hits filed as inhibitors; 3.4% of 340,000 active; note: potency is the fitted concentration of half-maximal effect; % is set by controls: 0 for no effect and ±100 for the full control effect
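Reporter virus HCVcc-Cre (~0.5 moi) infects cells exposed to compound; seeding density 1,000 cells/well with 4 h settling beforehand. Luminescence, 15 sec read, taken 44 h post-infection following a 15 min RT substrate incubation.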
Pf growth 48h = Primary qHTS for delayed death inhibitors of the malarial parasite plastid, 48 hour incubation; Potency, µM (titrated, usually from 28.7 µM), inactives show at the highest dose activity change, negative = inhibition, usual class: inhibitors; P. falciparum luciferase growth in erythrocytes, 48 h; 5.9% of 310,000 active; note: potency is the fitted concentration of half-maximal effect; % is set by controls: 0 for no effect and ±100 for the full control effect
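Firefly luciferase activity from engineered P. falciparum reports growth; inhibitors lower the luminescent signal. Cultures contained 2% hematocrit erythrocytes at 0.1% final parasitemia.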
* = called active by the depositor; ? = inconclusive; nt = no result given; [ ] = remark or other dose. The list is not random: actives were taken first. Their share in the collection is about 21%. Unless noted, calls come from the whole dose curve; as a rule, active = well fitted curve in the direction sought with a large enough effect; inconclusive = small, poorly fitted or top-dose-only effect, or another doubt; inactive = no such curve, though single readings can be large; an effect the other way counts as inactive or inconclusive.

SMILES | Shiga toxin inh | CHX counter | AMA1-RON2 inh | Pf growth 96h | HCV inhibitor | Pf growth 48h
CCCCCCN(C(=O)CCCCCN1C(=O)NC(c2ccc(-c3ccccc3)cc2)C(C(=O)OCc2ccccc2)=C1C)C(C(=O)NCCCC)c1ccc(-c2ccccc2)cc1 (centres undefined) | -4.8 | -5.9 | nt | 0.262µM* | nt | 0.828µM*
COc1cc(/C=N/NC(N)=O)cc(Br)c1OCc1ccc(C)cc1 | 3.0 | 1.5 | -10.8% | -24.8% | 4.8% | nt
CCOC(=O)N1CCN(C(=O)C[C@@H]2C[C@@]3(C(=O)OC)CCCCC=C3N(Cc3cccc4ccccc34)C2=O)CC1 | nt | nt | 9.8% | nt | nt | nt
COc1cccc2cc(C(=O)NCC3CCCO3)c(=O)oc12 (centres undefined) | 33.3 | 30.4* | 6.6% | nt | 4.7% | 27.4%
OC(c1cc(F)cc(Cl)c1)c1ncc(-c2ccc(Cl)cc2)[nH]1 (centres undefined) | nt | nt | -13.9% | nt | nt | nt
Nc1c(C(=O)OCC2CCCO2)c2nc3ccccc3nc2n1Cc1cccs1 (centres undefined) | -3.2 | 10.2 | 9.3% | 3.7µM* | -27.2% | ?
Cc1ccc(S(=O)(=O)N2CCN(C(=O)Cc3c(F)cccc3Cl)CC2)cc1 | nt | nt | -1.5% | -21.7% | 30.2% | -8.1%
Cc1ccc(NC(=O)CCOc2ccccc2C)cc1F | 38.0 | 29.7* | 17.2% | 0.0% | -17.7% | 16.8%
CC(=O)Nc1ccc(S(=O)(=O)N2CCC(C(=O)Nc3nccs3)CC2)cc1 | 11.2 | 0.2 | -1.2% | ? | 14.1% | -3.8%
CCOc1ccc(-c2nonc2NC(=O)c2ccco2)cc1OCC | 36.1* | 18.3 | -10.9% | ? | -20.8% | 0.37µM*
O=C(Cn1ncc(Cl)c(Cl)c1=O)NC(=O)NC1CCCCC1 | nt | nt | 17.8% | nt | 0.631µM* | nt
O=C(/C=C/Nc1ccccc1)c1ccccc1 | 29.4 | 26.9* | 4.6% | 7.38µM* | 4.0% | nt
COc1cc2c(c(OC)c1OC)-c1ccc(OC)c(=O)cc1[C@@H](NC=O)CC2 | -11.8 | -9.6 | nt | nt | nt | nt
C/C(=C\C(=O)c1ccc(Cl)cc1Cl)N(C)C | 31.6* | 14.4 | -19.7% | 10.0% | -1.9% | ?
COc1ccc(CN(C(=O)CSc2nnc(-c3ccccc3C)o2)c2ccc(F)cc2)cc1 | 24.8 | 3.5 | -0.6% | 1.1% | -6.3% | ?
CC1CC(C)CN(c2oc(Cc3ccccc3)nc2C#N)C1 (centres undefined) | 13.1 | 6.1 | ? | ? | -12.6% | ?
Cc1ccn2c(=O)c(NC(=O)c3ccc(Br)o3)c(C)nc2c1 | nt | nt | 21.9% | 35.2% | -19.3% | 2.6%
CCOC(=O)CSc1nnc(Cn2c(=O)sc3ccccc32)n1-c1ccccc1C | 10.0 | 4.6 | 1.8% | 14.7µM* | 8.5% | 4.2%
Cc1nc(N2CCN(C(=O)c3ccco3)CC2)c2c3c(sc2n1)CCCC3 | -2.8 | -1.4 | -10.9% | ? | 2.82µM* | ?
COc1cc(-c2nc3cnccn3c2Nc2ccc3c(c2)OCCO3)ccc1O | 14.9 | 7.5 | -2.6% | 40.7% | ? | ?
O=C(NCc1cccnc1)C1Cc2c(-c3ccc(Cl)cc3)ccnc2O1 (centres undefined) | nt | nt | -15.3% | nt | nt | nt
CCCCCCN(C(=O)CCCCCN1C(=O)NC(c2ccc(-c3ccccc3)cc2)C(C(=O)OCc2ccccc2)=C1C)C(C(=O)NCCCC)c1ccc(O)cc1 (centres undefined) | -8.7 | -2.3 | nt | 2.08µM* | -1.8%[8.37 µM] | ?
COc1ccc(/C=N/NC(=O)CC(=O)NCCc2ccccc2)cc1OC | -22.0 | -1.5 | 6.2% | 33.9% | 7.6% | 21.4%
FC(F)(F)C(F)(F)C(F)(F)C(F)(F)C(F)(F)F | nt | nt | nt | ? | nt | -5.8%
Cc1cc(C(=O)COC(=O)c2ccc[nH]c2=O)c(C)n1C | 16.6 | 8.8 | 17.2% | 45.6% | 4.0% | 29.5%
O=C(CNC(=O)c1sc2ccccc2c1Cl)NCc1cccnc1 | 16.7 | 6.4 | -18.3% | ? | -0.9% | ?
Cc1ccc(-c2nc(CS(=O)(=O)CC(=O)N3CCc4ccccc4C3)c(C)o2)cc1 | 1.3 | -2.2 | -4.1% | 13.1µM* | ? | -18.1%
COc1ccc2nc(NC(=O)CSc3nc(SC)ns3)sc2c1 | 72.1* | 46.7* | 6.6% | -9.5% | ? | 47.7%
COc1ccc(C(C(=O)NC2CCCCC2)N(C(=O)CCl)c2ccc(OC)cc2)cc1 (centres undefined) | -2.0 | 1.2 | -1.0% | 9.28µM* | 1µM* | -17.4%
